Reference: publication PMC4336329 (PLoS ONE, 2015)
Among all 310,000 compounds or so, about 14,000 (4.5%) showed an effect of 50% or more. The effect is printed as a negative number. For the sample, strong results were picked, then their nearest neighbours and some compounds at random.

biological target: human ether-à-go-go-related gene (hERG) potassium channel (human, UniProt Q12809); assay: primary screen, population patch clamp on CHO cells stably expressing hERG; higher = less effect of the substance
Sequence (Q12809 whole entry, looked up): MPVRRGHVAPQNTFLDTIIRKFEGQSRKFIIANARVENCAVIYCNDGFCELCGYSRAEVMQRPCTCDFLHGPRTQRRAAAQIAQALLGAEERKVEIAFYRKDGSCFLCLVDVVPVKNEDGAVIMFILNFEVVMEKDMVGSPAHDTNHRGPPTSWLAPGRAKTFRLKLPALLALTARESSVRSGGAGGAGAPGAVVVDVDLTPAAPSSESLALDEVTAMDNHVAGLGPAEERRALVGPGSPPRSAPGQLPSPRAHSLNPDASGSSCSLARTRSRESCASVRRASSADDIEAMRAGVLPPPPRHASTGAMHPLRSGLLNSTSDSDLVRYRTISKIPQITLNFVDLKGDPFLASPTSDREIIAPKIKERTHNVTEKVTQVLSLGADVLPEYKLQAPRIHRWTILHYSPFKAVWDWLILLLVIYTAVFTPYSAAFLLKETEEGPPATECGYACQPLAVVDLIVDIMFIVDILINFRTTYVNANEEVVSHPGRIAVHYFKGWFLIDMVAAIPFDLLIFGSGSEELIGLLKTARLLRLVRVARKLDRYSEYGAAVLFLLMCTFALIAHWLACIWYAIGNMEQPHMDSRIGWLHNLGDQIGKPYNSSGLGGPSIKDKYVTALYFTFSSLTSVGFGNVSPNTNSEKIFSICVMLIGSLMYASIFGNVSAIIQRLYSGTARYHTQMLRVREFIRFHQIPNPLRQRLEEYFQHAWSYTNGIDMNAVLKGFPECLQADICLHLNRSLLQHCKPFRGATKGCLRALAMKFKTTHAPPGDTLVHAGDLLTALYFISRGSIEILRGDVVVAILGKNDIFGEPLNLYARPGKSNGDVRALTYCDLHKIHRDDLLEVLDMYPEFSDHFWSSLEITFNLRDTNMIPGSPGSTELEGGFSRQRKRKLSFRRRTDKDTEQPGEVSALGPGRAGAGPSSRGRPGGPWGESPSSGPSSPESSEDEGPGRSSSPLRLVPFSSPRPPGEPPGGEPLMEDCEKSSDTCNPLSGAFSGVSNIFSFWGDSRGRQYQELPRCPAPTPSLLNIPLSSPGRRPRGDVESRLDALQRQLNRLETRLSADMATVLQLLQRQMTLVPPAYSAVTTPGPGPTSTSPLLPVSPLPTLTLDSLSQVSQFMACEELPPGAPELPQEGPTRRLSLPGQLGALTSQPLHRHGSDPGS
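Also: peak tail current of the secondary pulse compared with the same well before compound.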

SMILES	hERG current change (%, negative = inhibition) at 10uM [%]
O=C(Nc1ccc(Br)cc1)NC1CCCCCCC1	2.29
Cc1cc(NS(=O)(=O)c2cccc([N+](=O)[O-])c2)no1	28.8
O=C(Cn1cnnn1)NCc1ccccc1	29.6
O=C(COc1ccccc1)N1CCN(S(=O)(=O)c2cccs2)CC1	-31
CC1CC(=O)C2=C(C1)Nc1ccccc1N=C2 (centres unmarked)	-4.46
CC1(C)CC(=O)C2=C(C1)N(c1ccccc1C#N)C(N)=C(C#N)C2c1cccs1 (centres unmarked)	-13
CCOC(=O)N1CCN(S(=O)(=O)N2CCCC(C(=O)NCCCN3CCCCC3)C2)CC1 (centres unmarked)	10
CC1(C)CC(=O)C2=C(C1)N(CCN1CCOCC1)C1=C(C(=O)CC(C)(C)C1)C2c1cccc(Cl)c1	-54
COc1cccc(NS(=O)(=O)c2ccc3[nH]cc(C(=O)NCCC(C)C)c(=O)c3c2)c1	13.9
O=C(CSc1nc2nn(-c3ccccc3)c(=O)c-2c2n1CCCCC2)NCCCc1ccccc1	-63.1
O=C(NCc1ccccc1)c1onc(CSc2ccccc2)c1C(=O)NCC1CC1	-33.4
C=CCNC(=O)c1onc(CSc2ccc(Cl)cc2)c1C(=O)NCC=C	-36.6
CCOc1cc(C=O)cc(Br)c1OCC(N)=O	2.71
Cc1nnc(NC(=O)c2ccc(S(=O)(=O)N3CC(C)CC(C)C3)cc2)o1 (centres unmarked)	5.33
Cc1ccc(F)cc1CNC(=O)c1cc(COc2ccc3ncccc3c2)on1	5.04
COc1cc(/C=N/NC(=O)CN2CCCCC2)ccc1OCc1ccc(Br)cc1	-59
Cc1nc([N+](=O)[O-])c(NCCO)n1Cc1ccccc1	8.23
CCc1cc2c(Nc3ccc(O)cc3)nc(C)nc2s1.Cl	8.46
CCOc1cccc(-c2nn3c(-c4cc(C)[nH]n4)nnc3s2)c1	-58.2
O=C(c1ccccc1)N1CCN(CC(O)COc2ccc(Br)cc2)CC1 (centres unmarked)	-64.9
COc1ccccc1COCC(O)CN1CCCCC1CO.O=C(O)C(=O)O (centres unmarked)	18.6
COc1ccc(CN2CCN(C(C)C(=O)N(C)Cc3cccc(F)c3)CC2)cc1OC.O=C(O)C(=O)O (centres unmarked)	-61
Cc1nnc(SCCn2c(N3CCCC(C)C3)nc3c2c(=O)n(C)c(=O)n3C)s1 (centres unmarked)	-5.21

SMILES	hERG current change (%, negative = inhibition) at 10uM [%]
CC(C)N(CCc1ccncc1)C(=S)Nc1ccc(F)c(Cl)c1	-71.7
CCN(CC(=O)Nc1ccc2c(c1)OCCO2)Cc1nc2cc(Cl)ccc2c(=O)[nH]1	-29
CSc1ncc(Cl)c(C(=O)Nc2ccc(C)c(C)c2)n1	13.4
Cc1ccc2[nH]c(=O)c(CN(Cc3ccccc3)Cc3nnnn3C3CCCC3)cc2c1	-6.83
Cc1ccc(-n2c(-c3ccccc3)c[n+]3c2CCc2ccccc2-3)c(C)c1.[Br-]	-93
CC(C)Cn1c(N)c(C(=O)COC(=O)c2cccc(Cl)c2)c(=O)n(C)c1=O	-6.08
Cc1ccc(-c2c[n+](CC(=O)c3cccs3)c3n2CCC3)cc1.[Br-]	5.08
CCc1ccc2[nH]c(=O)c(CN(Cc3ccccc3OC)Cc3nnnn3Cc3ccco3)cc2c1	-14.3
CCOc1ccccc1OCC(=O)NCCc1ccc(S(N)(=O)=O)cc1	10.9
CCOc1ccc(OCC(O)CN2CCN(S(=O)(=O)c3cccc(C(F)(F)F)c3)CC2)cc1.O=C(O)C(=O)O (centres unmarked)	13.7
COc1ccc(S(=O)(=O)NCC(c2ccc(C)cc2)N2CCN(C)CC2)cc1OC (centres unmarked)	-25.6
C#CCOCCOCCOCCNc1nc(N2CCN(C(=O)[C@H](CCCC[NH3+])n3cc(CCCC)nn3)CC2)nc(N2CCN(C(=O)[C@H](CCCC[NH3+])n3cc(CCC(=O)O)nn3)CC2)n1.[Cl-]	17.4
COc1ccc(CN2CCN(c3ccccc3OC)CC2)cc1OC.O=C(O)C(=O)O	-57.9
CCCNC(=O)c1oc2ccc3c(c2c1C)C=CC(C)(C)O3	0.704
Cc1cc(N2CCN(c3ccccc3)CC2)n2ncnc2n1	-31.2
COCCCNC(=O)c1c(N)n(-c2ccc(S(N)(=O)=O)cc2)c2nc3ccccc3nc12	0.473
COc1cc2c(cc1OC)-c1cc(OCCN3CCOCC3)nc(=O)n1CC2	-11.5
CNc1ccc(Cl)cc1C(N)=O	26.1
COc1ccc(Cc2nnc(NC(=O)c3ccco3)s2)cc1OC	5.42
O=C(Nc1ccccc1)C1=C(O)CC(c2ccoc2)CC1=Nc1ccccc1 (centres unmarked)	15
O=C(/C=C/C=C/c1ccc2c(c1)OCO2)N1CCCCC1	-8.23
O=C(NCC(=O)N1CCCC(C(F)(F)F)C1)c1ccc2ccccc2c1 (centres unmarked)	-11.3
COc1ccccc1CN1CC(C(=O)N(C)CCOc2ccccc2)CCC1=O (centres unmarked)	-9.29

SMILES	hERG current change (%, negative = inhibition) at 10uM [%]
CCCCCCn1c(O)c(C=NC2CCN(Cc3ccccc3)CC2)c(=O)[nH]c1=O	-65.7
O=C(Nc1ccccc1)C1CC(=O)N(Cc2ccccc2)C1 (centres unmarked)	2.14
c1ccc(CC(Nc2ccccn2)c2ccccc2)cc1 (centres unmarked)	-52.8
Cc1cccc(C(=O)N/N=C/c2ccc(OC3CSC3)cc2)c1	-92.4
COc1ccc(-c2ccnc3ncnn23)cc1	-9.61
Cc1cc(C)c2c(SC(C)C)nc(N)nc2n1	-4.12
CC(=O)c1ccc(NC(=O)C(C)N2CCN(C/C=C/c3ccccc3)CC2)cc1 (centres unmarked)	-71.4
Cc1cc(N2CCN(C3CCCCC3)CC2)n2nc(C)nc2n1	-57.7
OCCC1CN(Cc2cccc3nccnc23)CCN1Cc1ccc(F)c(F)c1 (centres unmarked)	-56.4
COCn1ccnc1C(O)(c1ccc(OC)cc1)c1ccc(OC)cc1	9.69
O=[N+]([O-])c1ccccc1/C=C/C=N/Nc1ccc(S(=O)(=O)Nc2ccc(Cl)cc2)cc1[N+](=O)[O-]	20.8
Cc1ccc(NC(=O)CCc2nnc(SCC(=O)Nc3ccccc3C)n2C)cc1Cl	14.5
CC(C)(C)c1ccc(C(=O)N/C(=C\c2cccc([N+](=O)[O-])c2)C(=O)Nc2cccc(C(=O)O)c2)cc1	12.7
CC1CN(Cc2ccccc2)c2nc3c(c(=O)n(CC(=O)O)c(=O)n3C)n2C1 (centres unmarked)	18.8
ClCc1ncc(-c2ccc(Cl)cc2)o1	33.5
COc1cc(CN2CCN(c3cccc(C)c3C)CC2)cc(Br)c1O	-12.6
Cl.Cn1c(=N)n(CC(O)c2cccs2)c2ccccc21 (centres unmarked)	-39.9
CC1CCN(S(=O)(=O)c2ccc(NC(=O)CCN3C(=O)C4CC=CCC4C3=O)cc2)CC1 (centres unmarked)	-25.3
Cc1nn(CCC#N)c(NC(=O)c2ccccc2)c1P(=O)(Nc1ccc(Br)cc1)N1CCOCC1 (centres unmarked)	20.6
CC1CCCCN1C(=O)CSc1nc2ccccc2[nH]1 (centres unmarked)	25.8
Cc1ccc(NS(=O)(=O)c2cc([N+](=O)[O-])ccc2NNC(=S)Nc2cccc(Cl)c2)c(C)c1	26
CCn1c(SCc2nc3ccccc3c(=O)[nH]2)nnc1-c1ccncc1	-11.7
CCOc1ccc(C2c3[nH]c4ccccc4c3CCN2C(=O)Cn2cncn2)cc1 (centres unmarked)	-15

SMILES	hERG current change (%, negative = inhibition) at 10uM [%]
C=CCNC(=O)/C(=C/c1ccccc1OCC)NC(=O)c1ccccc1	2.63
COC(=O)c1cn(S(=O)(=O)c2ccccc2)c2ccccc12	13
Cc1cc(=O)oc2cc(OCC(=O)N/N=C/c3ccccc3O)ccc12	23.9
CCOc1ccccc1CN1CCCC(CNS(=O)(=O)c2ccc(OC)cc2)C1 (centres unmarked)	-63.7
CCOC(=O)N1CCN(C(=O)/C(=C/c2ccc(Cl)cc2)NC(=O)c2ccccc2)CC1	-74.7
COc1ccc(C2c3[nH]c4ccccc4c3CCN2Cc2ccoc2)c(F)c1 (centres unmarked)	-36.9
Cc1ccc(/C=N/Nc2ccc3ccccc3n2)o1	-47.4
CCN(CC(=O)Nc1c(F)cccc1F)C(=O)c1ccc(S(=O)(=O)NCc2ccco2)cc1	8.72
CN1CCc2nc3sc(C(=O)NC4CC4)c(N)c3cc2C1	9.22
CCC(C(=O)Nc1cccc(C(F)(F)F)c1)c1ccccc1 (centres unmarked)	3.89
F[B-](F)(F)F.OCCCCC[NH+]=c1cc(-c2ccccc2)oc2ccc(Cl)cc12	-80.3
CCc1ccccc1NC(=S)NC1CC2CCCC(C1)N2Cc1cccs1 (centres unmarked)	-4.03
O=C1CC(c2ccccc2)CC(O)=C1C=NCCN1CCNCC1 (centres unmarked)	9.28
Cc1ccc(C(C)C)c(OCC(O)CN2CCc3ccccc3C2)c1.Cl (centres unmarked)	-65
Cc1sc2c(c1C)c(=O)n(-c1ccc(Cl)cc1)c(=O)n2Cc1cc(=O)n2ccccc2n1	-36.4
Cl.O=C(NCCc1ccccn1)c1cc(-c2cccc3ccccc23)nc2ccccc12	-27.1
Cc1cc(C(=O)NCc2ccco2)sc1C	16.2
CCOC(=O)C1=CC[C@H]2c3c(c4ccccc4n3C)C(=O)C1N2S(=O)(=O)c1ccc(C)cc1	-4.05
O=C(C[n+]1cccc(CNC(=O)c2ccc(OC(F)F)cc2)c1)c1ccccc1.[Cl-]	-14.7
O=C(Nc1ccn(Cc2c(F)c(F)cc(F)c2F)n1)c1ccc(COc2cc(Cl)ccc2Cl)o1	6.83
CCOC(=O)c1sc(NC(=S)NC(=O)C2CCCC2)cc1C	7.72
Cc1cc(N2CCOCC2)n2cc(-c3ccccc3)nc2n1	-50.1
Cc1cccc(N2CCN(C(=O)Cn3cccc3C(=O)c3ccccc3)CC2)c1C	-17.2
